Measured values reported in PubChem BioAssay (Tox21).
Results filed as inconclusive are left out. Activity calls are given as the source filed them. Unless noted, calls follow the shape of the full dose curve.

Assays:
[1] = qHTS assay to identify small molecule antagonists of the estrogen receptor beta (ER-beta) signaling pathway - cell viability counter screen (AID 1259382; active = well fitted curve in the direction sought with a large enough effect in the repeat runs; an effect the other way counts as inactive or inconclusive; also: nearly all actives have a fitted effect of over 55% in size; also: potency is read from the fitted curve at half-maximal effect;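 as to activity change, negative = cytotoxicity: HEK293T cells carrying ER-beta-UAS-bla reporter stimulated with estradiol; series mostly up to about 92 µM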)
How it was run: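 Cytotoxicity counter screen multiplexed with the beta-lactamase antagonist assay: GripTite HEK293T ER-beta-bla cells were treated 16 hr with test chemicals in the presence of 1nM 17-beta-estradiol, and viability was measured by CellTiter-Glo.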

[2] = molecular target: Estrogen receptor (Homo sapiens) (UniProt P03372); experiment: qHTS assay to identify small molecule agonists of the estrogen receptor alpha (ER-alpha) signaling pathway in the presence of an antagonist (AID 1259383); also: nearly all actives have a fitted effect of over 15% in size; also: potency is read from the fitted curve at half-maximal effect; as to activation: top concentration of the series differs between compounds
Chain of Estrogen receptor (Homo sapiens) (P03372 whole entry, looked up): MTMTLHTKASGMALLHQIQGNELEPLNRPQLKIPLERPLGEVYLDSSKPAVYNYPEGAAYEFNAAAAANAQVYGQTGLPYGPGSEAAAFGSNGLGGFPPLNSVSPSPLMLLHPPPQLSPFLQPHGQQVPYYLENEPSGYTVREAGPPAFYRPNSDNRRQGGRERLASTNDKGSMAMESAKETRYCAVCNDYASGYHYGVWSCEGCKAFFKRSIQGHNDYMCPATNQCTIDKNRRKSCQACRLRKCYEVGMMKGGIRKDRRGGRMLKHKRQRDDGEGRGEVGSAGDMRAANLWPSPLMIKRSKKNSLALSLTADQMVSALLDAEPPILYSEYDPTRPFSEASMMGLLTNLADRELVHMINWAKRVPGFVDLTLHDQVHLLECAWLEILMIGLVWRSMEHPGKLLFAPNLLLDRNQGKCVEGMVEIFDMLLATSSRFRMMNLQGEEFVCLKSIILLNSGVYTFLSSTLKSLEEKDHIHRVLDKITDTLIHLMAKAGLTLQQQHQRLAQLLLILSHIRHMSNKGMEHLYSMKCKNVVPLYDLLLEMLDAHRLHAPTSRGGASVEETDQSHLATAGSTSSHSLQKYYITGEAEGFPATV
How it was run: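 Agonist-mode confirmation in the presence of the ER antagonist ICI-182,780 at 10.0nM final. Breast-derived VM7Luc4E2 reporter cells were exposed to compounds for 22hr, and ERE-driven luciferase was quantified by luminescence.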

[3] = qHTS assay to identify small molecule agonists or antagonists of the thyroid stimulating hormone receptor (TSHR) signaling pathway - wild type cell line counter screen (AID 1259384)
How it was run: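 Wild-type HEK293 cells were plated 18 h at 37 C/5% CO2, pin-dosed with compound plus Ro20-1724 medium, held 30 min at room temperature, then given cAMP-d2 and anti-cAMP-cryptate; fluorescence was read after 1 h. Fifteen concentrations, triplicate.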

[4] = molecular target: Thyrotropin receptor (Homo sapiens) (UniProt P16473); experiment: qHTS assay to identify small molecule antagonists of the thyroid stimulating hormone receptor (TSHR) signaling pathway (AID 1259385); also: nearly all actives have a fitted effect of over 20% in size; also: potency is read from the fitted curve at half-maximal effect
Chain of Thyrotropin receptor (Homo sapiens) (P16473 whole entry, looked up): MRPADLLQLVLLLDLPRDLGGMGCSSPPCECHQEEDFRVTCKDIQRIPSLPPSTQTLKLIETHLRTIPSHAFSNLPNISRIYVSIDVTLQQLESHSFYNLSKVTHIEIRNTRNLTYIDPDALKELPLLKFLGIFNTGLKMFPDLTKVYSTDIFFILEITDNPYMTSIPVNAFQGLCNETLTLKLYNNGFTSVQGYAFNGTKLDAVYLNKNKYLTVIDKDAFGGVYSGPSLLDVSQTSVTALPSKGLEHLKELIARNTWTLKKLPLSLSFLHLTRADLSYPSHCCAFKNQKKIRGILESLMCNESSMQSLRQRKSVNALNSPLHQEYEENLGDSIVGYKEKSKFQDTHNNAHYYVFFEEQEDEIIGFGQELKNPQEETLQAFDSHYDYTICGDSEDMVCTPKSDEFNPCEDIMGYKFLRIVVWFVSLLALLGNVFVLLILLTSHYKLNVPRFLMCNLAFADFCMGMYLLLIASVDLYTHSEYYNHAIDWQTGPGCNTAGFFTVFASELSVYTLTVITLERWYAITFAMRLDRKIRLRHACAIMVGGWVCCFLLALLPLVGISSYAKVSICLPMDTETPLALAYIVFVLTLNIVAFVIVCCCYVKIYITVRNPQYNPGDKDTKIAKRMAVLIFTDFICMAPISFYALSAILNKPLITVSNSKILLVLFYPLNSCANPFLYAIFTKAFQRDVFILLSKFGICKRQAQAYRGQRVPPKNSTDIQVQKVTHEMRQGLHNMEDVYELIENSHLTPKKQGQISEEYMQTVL
How it was run: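 TSHR-HEK293 cells were plated and held 18 h at 37C/5% CO2, then given compound plus Ro20-1724 and stimulated with TSH at 1.5 ng/mL final. After 30 min at room temperature, cAMP was detected with cAMP-d2/anti-cAMP-cryptate (1 h) by fluorescence.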

[5] = molecular target: Progesterone receptor (Homo sapiens) (UniProt P06401); experiment: qHTS assay to identify small molecule agonists of the progesterone receptor (PR) signaling pathway (AID 1346784); also: nearly all actives have a fitted effect of over 30% in size
Chain of Progesterone receptor (Homo sapiens) (P06401 whole entry, looked up): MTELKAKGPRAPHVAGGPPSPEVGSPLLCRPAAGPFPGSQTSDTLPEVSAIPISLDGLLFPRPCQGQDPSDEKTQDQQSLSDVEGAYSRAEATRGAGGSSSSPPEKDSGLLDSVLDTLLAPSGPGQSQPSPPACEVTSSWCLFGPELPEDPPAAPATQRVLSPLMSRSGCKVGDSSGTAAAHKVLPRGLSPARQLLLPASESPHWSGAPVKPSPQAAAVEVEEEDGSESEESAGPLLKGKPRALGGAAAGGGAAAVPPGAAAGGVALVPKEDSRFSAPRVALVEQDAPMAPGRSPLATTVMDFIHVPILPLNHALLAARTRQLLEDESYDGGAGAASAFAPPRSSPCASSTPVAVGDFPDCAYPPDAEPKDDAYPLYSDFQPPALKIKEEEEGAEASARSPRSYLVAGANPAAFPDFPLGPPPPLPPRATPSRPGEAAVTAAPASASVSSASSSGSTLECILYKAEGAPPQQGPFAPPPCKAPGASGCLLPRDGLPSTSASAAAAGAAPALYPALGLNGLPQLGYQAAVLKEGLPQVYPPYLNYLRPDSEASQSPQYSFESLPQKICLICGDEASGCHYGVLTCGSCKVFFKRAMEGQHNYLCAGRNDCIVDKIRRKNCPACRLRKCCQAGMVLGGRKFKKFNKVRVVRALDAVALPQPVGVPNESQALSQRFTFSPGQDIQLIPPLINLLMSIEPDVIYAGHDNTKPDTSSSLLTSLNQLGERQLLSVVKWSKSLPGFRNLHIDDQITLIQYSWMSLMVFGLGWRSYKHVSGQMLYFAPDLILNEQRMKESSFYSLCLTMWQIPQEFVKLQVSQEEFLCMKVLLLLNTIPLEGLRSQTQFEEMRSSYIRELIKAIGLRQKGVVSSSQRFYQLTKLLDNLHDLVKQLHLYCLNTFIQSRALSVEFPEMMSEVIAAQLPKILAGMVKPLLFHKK
How it was run: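 Beta-lactamase reporter read-out: after 16 hr compound treatment at 37C and a further 2 hr at room temperature with LiveBLAzer B/G FRET substrate, fluorescence was measured in PR-UAS-bla HEK 293T cells grown in 2% charcoal-stripped serum.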

[6] = molecular target: Progesterone receptor (Homo sapiens) (UniProt P06401); experiment: qHTS assay to identify small molecule antagonists of the progesterone receptor (PR) signaling pathway (AID 1346795; active = well fitted inhibition curve with a large enough effect in the signal ratio in the repeat runs, not every such curve was filed as active; the % refers to the signal ratio; also: potency is read from the fitted curve at half-maximal effect)
How it was run: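 Read-out is fluorescence from the LiveBLAzer B/G FRET substrate, cleaved by a UAS-controlled beta-lactamase in PR-UAS-bla HEK293T cells after 16 hr exposure to compound plus 1 nM promegestone (final), followed by 2 hr at room temperature.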

[7] = qHTS assay to identify small molecule antagonists of the progesterone receptor (PR) signaling pathway - cell viability counter screen (AID 1346798; active = well fitted curve in the direction sought with a large enough effect in the repeat runs; an effect the other way counts as inactive or inconclusive; also: nearly all actives have a fitted effect of over 50% in size; also: potency is read from the fitted curve at half-maximal effect;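 as to activity change, negative = cytotoxicity: HEK293T PR-UAS-bla cells stimulated with the agonist R5020; series mostly up to about 92 µM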)
How it was run: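 HEK293T PR-UAS-bla, 2% charcoal-stripped FBS; 4 hr pre-plate; cpd + R5020, 16 h 37C; LiveBLAzer read first; then CellTiter-Glo 30 min RT, luminescence.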

[8] = qHTS assay to identify small molecule agonists of the progesterone receptor (PR) signaling pathway - cell viability counter screen (AID 1346799); also: nearly all actives have a fitted effect of over 45% in size; also: potency is read from the fitted curve at half-maximal effect
How it was run: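 Luminescence from CellTiter-Glo, added after the beta-lactamase FRET read in the same wells, gave cytotoxicity in PR-UAS-bla HEK293T cells treated with compounds for 16 hr at 37C.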

[9] = qHTS assay to identify small molecule agonists of the estrogen receptor alpha (ER-alpha) signaling pathway in the presence of an antagonist - cell viability counter screen (AID 1259386; active = well fitted curve in the direction sought with a large enough effect in the repeat runs; an effect the other way counts as inactive or inconclusive;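 also: cells exposed to compounds for 22 h at 37 °C before the viability read; nearly all actives have a fitted effect of over 30% in size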; also: potency is read from the fitted curve at half-maximal effect; as to activity change, negative = cytotoxicity: series mostly up to about 92 µM)
How it was run: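 Cytotoxicity was measured in parallel with the ERE-luciferase agonist screen, in the same wells. The cells were VM7Luc4E2, which endogenously express ER-alpha, and treatment was with compounds plus 10.0nM ICI-182,780 for 22hr.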
% is scaled to controls: 0 for no effect and ±100 for the full control effect.

CCCCCCCCc1ccc(Nc2ccc(CCCCCCCC)cc2)cc1
inactive: Potency [1] | Potency [2] | Potency [3] | Potency [4] | outcome [5] | Potency [6] | Potency [7] | Potency [8]

CC1(C)[C@H]2CC[C@]1(C)C(=O)C2
inactive: Potency [1] | Potency [2] | Potency [3] | Potency [4] | Potency [9] | outcome [5] | Potency [7]

CC(O)(c1ccc(Cl)cc1)c1ccc(Cl)cc1
inactive: Potency [1] | Potency [2] | Potency [3] | Potency [4] | Potency [9] | outcome [5] | Potency [8]

Cc1cc(Br)ccc1NC(=O)CCl
inactive: Potency [2] | Potency [3] | Potency [4] | outcome [5]
active: Potency [1] 30.6 µM | Potency [7] 15.4 µM | Potency [8] 27.3 µM

CCC(O)CO (stereo unspecified)
inactive: Potency [1] | Potency [2] | Potency [3] | Potency [4] | outcome [5] | Potency [6] | Potency [8]

Cc1ccc2nc(-c3ccc(N)cc3)sc2c1S(=O)(=O)O
inactive: Potency [1] | Potency [2] | Potency [3] | Potency [4] | Potency [9] | Potency [7] | Potency [8]

CCN(CC)c1ccc(N=Nc2ccccc2)cc1
inactive: Potency [3] | Potency [7]
active: Potency [1] 30.6 µM | Potency [2] 0.193 µM | Potency [4] 68.6 µM | Potency [9] 30.6 µM | Potency [6] 19.3 µM

Cn1ccnc1
inactive: Potency [1] | Potency [2] | Potency [3] | Potency [4] | outcome [5] | Potency [6] | Potency [8]

CCCC(C)C=O (stereo unspecified)
inactive: Potency [1] | Potency [2] | Potency [3] | Potency [4] | Potency [9] | outcome [5] | Potency [6] | Potency [8]

C1CCSC1
inactive: Potency [1] | Potency [2] | Potency [3] | Potency [4] | Potency [9] | outcome [5] | Potency [6] | Potency [8]

CCc1cccc(C)c1N(C(=O)CS(=O)(=O)O)C(C)COC (stereo unspecified)
inactive: Potency [1] | Potency [2] | Potency [3] | Potency [4] | outcome [5] | Potency [6] | Potency [7] | Potency [8]

C=CC(=O)OCCOC1C2CCC1C1CC=CC12 (stereo unspecified)
inactive: activity change, negative = cytotoxicity [1] 2.85% [at 19 µM] | activation [2] 0.428% [at 19 µM] | cAMP activity change [3] -2.01% [at 18.9 µM, hits give high values] | activity change, negative = inhibition [4] 6.1% [at 19 µM] | activity change, negative = cytotoxicity [9] 0.411% [at 19 µM] | activity change, negative = cytotoxicity [8] 1.19% [at 19 µM]

O=C(N[C@H](CO)[C@H](O)c1ccc([N+](=O)[O-])cc1)C(Cl)Cl
inactive: Potency [1] | Potency [2] | Potency [3] | Potency [4] | outcome [5]

O=C(Nc1ccccc1)c1cc(Cl)ccc1O
inactive: Potency [1] | Potency [2] | Potency [3] | Potency [4]
active: Potency [9] 15.4 µM | Potency [6] 24.3 µM

CN1CCN(CCCN2c3ccccc3Sc3ccc(Cl)cc32)CC1
active: Potency [1] 13.3 µM | Potency [4] 26.6 µM | Potency [7] 21.1 µM
inactive: Potency [2] | Potency [3] | Potency [9] | outcome [5]

NC(=O)C1CO1 (stereo unspecified)
inactive: Potency [1] | Potency [2] | Potency [3] | Potency [4] | Potency [9] | outcome [5] | Potency [6] | Potency [8]

[Cl][Dy]([Cl])[Cl]
inactive: Potency [1] | Potency [2] | Potency [3] | Potency [4] | outcome [5] | Potency [8]

Cc1ccc(C=O)cc1
inactive: Potency [1] | Potency [2] | Potency [3] | Potency [4] | outcome [5] | Potency [6] | Potency [7] | Potency [8]

[Cl][Sc]([Cl])[Cl]
inactive: Potency [1] | Potency [2] | Potency [3] | Potency [4] | outcome [5] | Potency [6] | Potency [7] | Potency [8]

C=COCCCC
inactive: Potency [1] | Potency [2] | Potency [3] | Potency [4] | Potency [9] | outcome [5] | Potency [8]

CC(C)C(=O)C(C)C
inactive: Potency [1] | Potency [2] | Potency [3] | Potency [4] | Potency [9] | outcome [5] | Potency [7] | Potency [8]

N#Cc1ccc(C/C(=N/NC(=O)Nc2ccc(OC(F)(F)F)cc2)c2cccc(C(F)(F)F)c2)cc1
inactive: Potency [1] | Potency [2] | Potency [3] | Potency [4] | Potency [9] | outcome [5] | Potency [8]
active: Potency [6] 27.3 µM

CCNc1nc(NC(C)(C)C)nc(OC)n1
inactive: Potency [1] | Potency [2] | Potency [3] | Potency [4] | outcome [5] | Potency [6] | Potency [7]

Clc1ccc2c(Cl)ccnc2c1
inactive: Potency [1] | Potency [2] | Potency [3] | Potency [4] | Potency [9] | outcome [5] | Potency [6] | Potency [7] | Potency [8]

CO[Si](OC)(c1ccccc1)c1ccccc1
inactive: Potency [1] | Potency [2] | Potency [3] | Potency [4] | Potency [9] | outcome [5] | Potency [8]

COc1cc(OC)nc(NC(=O)NS(=O)(=O)Nc2ccccc2C(=O)N(C)C)n1
inactive: Potency [1] | Potency [2] | Potency [3] | Potency [4] | Potency [9] | outcome [5] | Potency [6] | Potency [8]

Cc1ccc2sc3cccc(C)c3c2c1
inactive: Potency [1] | Potency [2] | Potency [3] | Potency [4] | outcome [5] | Potency [7] | Potency [8]

COc1cc2ncnc(Nc3cccc(Cl)c3)c2cc1OC
inactive: activity change, negative = cytotoxicity [1] 0.759% [at 19 µM] | activation [2] -1.36% [at 19 µM] | cAMP activity change [3] 2.68% [at 18.9 µM, hits give high values] | activity change, negative = inhibition [4] 1.54% [at 19 µM] | activation [5] -0.0125% [at 19 µM]
